Assay results taken from PubChem BioAssay (EPA / NIEHS).
Inconclusive results are not listed. The source made the active and inactive calls. Rule for the calls, unless noted: active = hit-call score of the fitted dose curve at least 0.9, where 1 is the maximum; inactive = score below 0.9.

Experiments:
[1] = CCTE_Harrill_HTTr_CellCount_MCF7: CCTE's Cell Proliferation Assessment for the High-Throughput Transcriptomics (HTTr) Platform, Harrill Lab (AID 2284012; active = hit-call score of the fitted dose curve at least 0.9, where 1 is the maximum;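 note: count of Hoechst-stained nuclei per well by high-content imaging in MCF-7 cells; cells exposed to compound for six hours; intended direction is loss of nuclei count meaning fewer cells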)
Summary of the method: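 Chemicals in eight-point dilution series are added to MCF-7 cells for six hours, nuclei are stained with Hoechst and imaged, and per-well nuclei counts are fitted in both directions relative to DMSO controls.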

[2] = CCTE_Shafer_MEA_acute_burst_number: CCTE's Neural Acute Assay for Single-Electrode Bursts, Shafer Lab (AID 2284013)
Summary of the method: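 Primary rat cortical neurons on 16-electrode MEA wells, treated on DIV 13 or 15 with compound at 0.03-40 uM. Single-electrode burst count from 40-min recordings at 37 C before and after exposure; percent change from baseline per well, DMSO negative control.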

[3] = CCTE_Shafer_MEA_acute_burst_duration_mean: CCTE's Neural Acute Assay for Mean Burst Duration, Shafer Lab (AID 2284014);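 note: hits are decreases in mean burst duration relative to DMSO controls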
Summary of the method: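 Rat primary cortical neurons on 48-well MEA, treated at DIV 13 or 15 with 0.03-40 uM in at least 3 wells. Value is percent change in mean burst duration, comparing 40 min recordings at 37 C before and during exposure.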

[4] = CCTE_Shafer_MEA_acute_per_burst_spike_number_mean: CCTE's Neural Acute Assay for Average Number of Spikes Per Burst, Shafer Lab (AID 2284015);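 note: hits are decreases in mean spikes per burst versus baseline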
Summary of the method: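 We recorded spontaneous network firing of rat cortical neurons for 40 min before and 40 min during exposure to compound at 0.03-40 uM, at 37 C. Spikes were detected adaptively at 8x rms noise, and the change in average spikes per burst was fitted against DMSO.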

[5] = CCTE_Shafer_MEA_acute_interburst_interval_mean: CCTE's Neural Acute Assay for Mean Interburst Interval, Shafer Lab (AID 2284016);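 note: percent change of mean interburst interval versus each well's own pre-dose baseline; curves fitted for decrease in interburst interval relative to DMSO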
Summary of the method: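 MEA recording of spontaneous network bursting in primary rat cortical cultures; mean interburst interval was compared before and after a 40-min compound exposure (0.03-40 uM) and expressed as percent change, relative to DMSO.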

[6] = CCTE_Shafer_MEA_acute_burst_percentage_mean: CCTE's Neural Acute Assay for Percentage of Spikes in a Burst, Shafer Lab (AID 2284017);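 for AC50: curve fitted for loss of signal so potency reflects decreased burst percentage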
Summary of the method: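 Compounds were tested at 0.03-40 uM on primary rat cortical neuron networks grown over microelectrodes, with at least three wells per compound. Spontaneous firing was recorded for 40 min before and 40 min after dosing, and the change in burst percentage was computed per well.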

[7] = CCTE_Shafer_MEA_acute_burst_percentage_std: CCTE's Neural Acute Assay for Standard Deviation of Burst Percentage, Shafer Lab (AID 2284018);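 note: fitted in the negative direction so actives lower burst percentage SD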
Summary of the method: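 Rat primary cortical neurons on 48-well MEAs, DIV 13 or 15, 37 C. 40-min baseline then 40-min recording with compound (0.03-40 uM); well-level SD of per-electrode burst spike percentage, expressed as percent change from baseline.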

[8] = CCTE_Shafer_MEA_acute_per_network_burst_spike_number_mean: CCTE's Neural Acute Assay for Average Number of Spikes in a Network Burst, Shafer Lab (AID 2284019);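 for AC50: curve fitted for loss of signal so actives reduce spikes per network burst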
Summary of the method: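 Rat primary cortical neurons on 48-well MEA at DIV 13 or 15, 37 C; compounds 0.03-40 uM, at least three wells each. 40-min baseline then 40-min exposure recording; percent change in mean spikes per network burst.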

[9] = CCTE_Shafer_MEA_acute_per_network_burst_spike_number_std: CCTE's Neural Acute Assay for Standard Deviation of Number of Spikes in a Network Burst, Shafer Lab (AID 2284020);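 note: fitted for decrease in spike-number SD versus DMSO so actives lower it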
Summary of the method: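 Rat primary cortical neurons on 48-well MEA (16 electrodes/well), treated DIV 13 or 15 at 0.03-40 uM, ≥3 wells per compound. 40 min recordings at 37 C before and after dosing; value is percent change in network-burst spike-number SD, negative direction vs DMSO.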

[10] = CCTE_Shafer_MEA_acute_network_burst_percentage: CCTE's Neural Acute Assay for Percentage of Network Bursts, Shafer Lab (AID 2284022);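 note: curves fitted for loss so actives lower network burst percentage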
Summary of the method: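 On DIV 13 or 15, at least three wells of rat cortical neurons per compound are dosed at 0.03-40 uM. Spontaneous firing is detected at 8x rms noise for 40 min before and after dosing at 37 C. The percent change in network-burst spike share is reported.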

[11] = CCTE_Shafer_MEA_acute_cross_correlation_area: CCTE's Neural Acute Assay for Area of Cross Correlation, Shafer Lab (AID 2284024);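 note: area under pooled inter-electrode spike cross-correlation near zero lag as percent change from own baseline; curves fitted for loss of cross-correlation area so actives lower synchrony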
Summary of the method: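 Extracellular recordings from cultured rat cortical neurons measure network synchrony as cross-correlation area; each well's post-compound value (0.03-40 uM, 40 min) is compared with its own 40 min baseline to give percent change.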

[12] = CCTE_Shafer_MEA_acute_cross_correlation_HWHM: CCTE's Neural Acute Assay for Cross Correlation at Half Width at Half Maximum, Shafer Lab (AID 2284026);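 note: percent change per well from pre-dose baseline in spike cross-correlogram half width; hits are a decrease in cross-correlogram half width relative to DMSO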
Summary of the method: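 Percent change in cross-correlogram half width at half maximum, narrower meaning more synchrony, was derived per well from paired 40-min recordings before and during exposure to 0.03-40 uM compound in rat cortical cultures at 37 C.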

[13] = CCTE_Shafer_MEA_acute_synchrony_index: CCTE's Neural Acute Assay for Synchrony, Shafer Lab (AID 2284027);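 note: fitted for loss of signal so actives lower synchrony relative to DMSO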
Summary of the method: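 Readout is percent change in the unitless network synchrony index (0 low, 1 high) between a 40-min baseline and a 40-min recording in compound. Cultures were primary rat cortical neurons on MEAs, treated at 0.03-40 uM on DIV 13 or 15.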

[14] = target: Estrogen receptor (Homo sapiens) (UniProt P03372); assay: CCTE_Deisenroth_AIME_384WELL_LUC_Active: CCTE's 384-well Estrogen Receptor Transactivation Assay with AIME metabolic competence (ERTA luciferase; metabolism positive), Deisenroth Lab (AID 2284030; active = hit-call score of the fitted dose curve at least 0.9, where 1 is the maximum)
Summary of the method: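 Estrogenic luciferase signal in VM7Luc4E2 cells is measured at 24 hour, after chemicals have been preconditioned 2 hours with PB/BNF-induced rat hepatic S9 in alginate. Gain of signal is fitted relative to 17beta-estradiol, across 0.002 - 200 uM.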

[15] = CCTE_Deisenroth_AIME_384WELL_CTox_Active: Cytotoxicity Assessment (CTOX) in CCTE's 384-well Estrogen Receptor Transactivation Assay with AIME metabolic competence (metabolism positive), Deisenroth Lab (AID 2284037; active = hit-call score of the fitted dose curve at least 0.9, where 1 is the maximum;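 note: chemicals first conditioned 2 h by alginate-bound induced rat liver S9 before cells; activity means signal loss indicating cell death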)
Summary of the method: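 Chemicals pre-incubated 2 hours with alginate-immobilised phenobarbital/beta-naphthoflavone-induced male Sprague Dawley rat liver S9, then conditioned medium applied 24 hour to VM7Luc4E2 cells. Viability by fluorogenic protease substrate; 10-point series 0.002 - 200 uM.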

Chain of Estrogen receptor (Homo sapiens) (P03372 whole entry, looked up): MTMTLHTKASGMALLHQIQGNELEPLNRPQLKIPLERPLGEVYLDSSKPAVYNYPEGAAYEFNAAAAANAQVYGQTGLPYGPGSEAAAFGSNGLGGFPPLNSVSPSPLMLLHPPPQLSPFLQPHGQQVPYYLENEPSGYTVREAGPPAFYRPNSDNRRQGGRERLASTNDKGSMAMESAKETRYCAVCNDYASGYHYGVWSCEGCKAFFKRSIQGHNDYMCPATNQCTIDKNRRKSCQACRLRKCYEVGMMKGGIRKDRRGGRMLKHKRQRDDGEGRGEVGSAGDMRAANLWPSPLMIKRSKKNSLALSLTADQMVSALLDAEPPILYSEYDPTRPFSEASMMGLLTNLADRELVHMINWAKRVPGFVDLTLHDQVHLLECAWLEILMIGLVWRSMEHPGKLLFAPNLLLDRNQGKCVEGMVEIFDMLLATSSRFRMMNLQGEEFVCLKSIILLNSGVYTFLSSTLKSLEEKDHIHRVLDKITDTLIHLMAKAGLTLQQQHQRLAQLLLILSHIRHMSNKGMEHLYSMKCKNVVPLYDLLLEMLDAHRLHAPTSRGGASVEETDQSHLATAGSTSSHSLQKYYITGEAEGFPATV

## NC(=O)c1nc(-c2cccc(-c3cc(F)ccc3OCC(F)(F)C(F)(F)F)c2)n[nH]1
[1]
  outcome: inactive
[2]
  AC50: 0.446 µM (active)
[3]
  outcome: inactive
[4]
  AC50: 4.11 µM (active)
[5]
  outcome: inactive
[6]
  AC50: 7.48 µM (active)
[7]
  AC50: 2.16 µM (active)
[8]
  AC50: 0.16 µM (active)
[9]
  AC50: 37.4 µM (active)
[10]
  outcome: inactive
[11]
  outcome: inactive
[12]
  AC50: 8.29 µM (active)
[13]
  AC50: 6.63 µM (active)

## O=CCCCC=O
[1]
  outcome: inactive

## CCCCOC(=O)CC(CC(=O)OCCCC)(OC(C)=O)C(=O)OCCCC
[1]
  outcome: inactive

## O=C(O)c1ccccc1-n1cc(C(=O)O)c(=O)c2cc(Nc3c(F)cc(F)cc3Cl)c(Cl)cc21
[1]
  outcome: inactive
[2]
  outcome: inactive
[3]
  outcome: inactive
[4]
  AC50: 20 µM (active)
[5]
  outcome: inactive
[6]
  outcome: inactive
[7]
  outcome: inactive
[8]
  outcome: inactive
[9]
  outcome: inactive
[10]
  outcome: inactive
[11]
  outcome: inactive
[12]
  outcome: inactive
[13]
  outcome: inactive

## O=C1c2ccccc2C(=O)N1CCc1noc(-c2ccc(CN3CCCCCC3)s2)n1
[1]
  outcome: inactive

## CC(C)(C)c1cc(/C=C2\SC(N)=NC2=O)cc(C(C)(C)C)c1O
[1]
  outcome: inactive
[2]
  outcome: inactive
[3]
  outcome: inactive
[4]
  outcome: inactive
[5]
  AC50: 14.6 µM (active)
[6]
  outcome: inactive
[7]
  outcome: inactive
[8]
  outcome: inactive
[9]
  outcome: inactive
[10]
  outcome: inactive
[11]
  outcome: inactive
[12]
  outcome: inactive
[13]
  outcome: inactive
[14]
  outcome: inactive
[15]
  outcome: inactive

## Cc1cc(F)ccc1-c1cc(N2CC[C@@H](O)[C@H]2CO)ncc1N(C)C(=O)C(C)(C)c1cc(C(F)(F)F)cc(C(F)(F)F)c1
[1]
  outcome: inactive

## O=C1CCC(C2CCCCC2)CC1
[1]
  outcome: inactive

## CCCC(=O)OCCC(C)C
[1]
  outcome: inactive

## CCOC(=O)O[C@H](C)OC(=O)c1ccc2c(c1)cc(C(=O)NC1CCN(C(C)C)CC1)n2Cc1cc(-c2ccc(Cl)s2)on1
[1]
  outcome: inactive

## CC(=O)N1CCN(c2ccc(OC[C@H]3CO[C@](Cn4ccnc4)(c4ccc(Cl)cc4Cl)O3)cc2)CC1
[1]
  outcome: inactive
[2]
  outcome: inactive
[3]
  outcome: inactive
[4]
  outcome: inactive
[5]
  outcome: inactive
[6]
  AC50: 33 µM (active)
[7]
  AC50: 32.9 µM (active)
[8]
  outcome: inactive
[9]
  outcome: inactive
[10]
  outcome: inactive
[11]
  outcome: inactive
[12]
  AC50: 33.1 µM (active)
[13]
  outcome: inactive

## CN1C(=O)N(c2ccccc2Br)Cc2cnc(Nc3ccc4c(c3)OCC(CO)O4)nc21 (configuration not stated)
[1]
  outcome: inactive

## O=C(OCCCCCCOC(=O)c1ccccc1)c1ccccc1
[1]
  outcome: inactive

## O=C(O)c1ccccc1C(=O)OCc1ccccc1
[1]
  outcome: inactive

## CN(C[C@@H](CC[N+]12CCC(C3CCCCC3)(CC1)CC2)c1ccc(Cl)c(Cl)c1)C(=O)c1cc(C(F)(F)F)cc(C(F)(F)F)c1
[1]
  outcome: inactive
[2]
  AC50: 0.249 µM (active)
[3]
  AC50: 1.19 µM (active)
[4]
  AC50: 1.14 µM (active)
[5]
  outcome: inactive
[6]
  AC50: 8.36 µM (active)
[7]
  AC50: 2.53 µM (active)
[8]
  outcome: inactive
[9]
  AC50: 8.89 µM (active)
[10]
  AC50: 8.37 µM (active)
[11]
  outcome: inactive
[12]
  AC50: 8 µM (active)
[13]
  AC50: 8.29 µM (active)

## CN(C)C(=O)C1(N2CCCCC2)CCN(CC[C@@]2(c3ccc(Cl)c(Cl)c3)CN(C(=O)c3ccccc3)CCO2)CC1
[1]
  outcome: inactive
[2]
  AC50: 2.11 µM (active)
[3]
  AC50: 1.81 µM (active)
[4]
  AC50: 2.5 µM (active)
[5]
  outcome: inactive
[6]
  AC50: 19.4 µM (active)
[7]
  outcome: inactive
[8]
  AC50: 2.5 µM (active)
[9]
  AC50: 20.4 µM (active)
[10]
  AC50: 17.8 µM (active)
[11]
  outcome: inactive
[12]
  AC50: 22.1 µM (active)
[13]
  AC50: 19.5 µM (active)

## OC12N=C(c3ccccc3)SC1Cc1cc(Cl)ccc12 (configuration not stated)
[1]
  outcome: inactive
[2]
  AC50: 6.49 µM (active)
[3]
  AC50: 20 µM (active)
[4]
  outcome: inactive
[5]
  AC50: 6.48 µM (active)
[6]
  AC50: 32.6 µM (active)
[7]
  AC50: 30.7 µM (active)
[8]
  outcome: inactive
[9]
  outcome: inactive
[10]
  outcome: inactive
[11]
  outcome: inactive
[12]
  AC50: 31.3 µM (active)
[13]
  AC50: 31.8 µM (active)
[14]
  outcome: inactive

## CCCCOC(=O)c1ccc(O)cc1
[1]
  outcome: inactive
[2]
  outcome: inactive
[3]
  outcome: inactive
[4]
  outcome: inactive
[5]
  AC50: 31 µM (active)
[6]
  AC50: 31.1 µM (active)
[7]
  outcome: inactive
[8]
  outcome: inactive
[9]
  outcome: inactive
[10]
  outcome: inactive
[11]
  outcome: inactive
[12]
  outcome: inactive
[13]
  outcome: inactive
